From PubChem BioAssay
Calls of active or inactive are those of the source. The rule behind the calls is not given here.

The compounds below were run against Lethal factor (Bacillus anthracis) (UniProt P15917) (assay: Bacillus anthracis lethal factor inhibition, microsphere flow cytometry protease assay, validation at 10 µM (AID 588461)). Settings: multiplex microsphere protease cleavage assay, hits give high values.
Sequence of Lethal factor (Bacillus anthracis) (P15917 whole entry, looked up): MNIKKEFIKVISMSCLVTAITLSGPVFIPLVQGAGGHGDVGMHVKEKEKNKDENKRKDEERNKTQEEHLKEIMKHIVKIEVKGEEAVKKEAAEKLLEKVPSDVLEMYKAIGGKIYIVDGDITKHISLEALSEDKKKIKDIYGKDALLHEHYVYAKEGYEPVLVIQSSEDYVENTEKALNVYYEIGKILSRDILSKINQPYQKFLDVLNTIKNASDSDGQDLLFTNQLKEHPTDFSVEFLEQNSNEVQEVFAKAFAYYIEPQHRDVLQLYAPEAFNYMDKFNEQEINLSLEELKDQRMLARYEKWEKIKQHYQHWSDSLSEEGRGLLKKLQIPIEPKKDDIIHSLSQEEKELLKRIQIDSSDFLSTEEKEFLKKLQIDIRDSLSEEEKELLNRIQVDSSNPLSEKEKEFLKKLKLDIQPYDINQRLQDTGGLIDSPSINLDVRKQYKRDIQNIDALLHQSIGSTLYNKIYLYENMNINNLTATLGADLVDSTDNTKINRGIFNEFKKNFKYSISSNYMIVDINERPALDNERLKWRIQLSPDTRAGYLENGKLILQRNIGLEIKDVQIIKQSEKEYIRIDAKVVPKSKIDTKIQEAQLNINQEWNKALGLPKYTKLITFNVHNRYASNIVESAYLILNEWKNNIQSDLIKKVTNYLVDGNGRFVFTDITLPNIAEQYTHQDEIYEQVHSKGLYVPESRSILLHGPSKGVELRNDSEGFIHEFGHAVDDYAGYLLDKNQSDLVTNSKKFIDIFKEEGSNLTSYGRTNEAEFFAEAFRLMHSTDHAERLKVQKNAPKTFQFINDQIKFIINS
With `Cc1ccccc1N1C(N)=NC(N)=NC1(C)C` the inhibition was 6.8% (inactive). `O=C(CCc1ccccc1)Nc1ccccc1C(F)(F)F` was tested, and the inhibition was 0.5% (inactive). For `COc1cc2c(cc1OC)C1(CCCCC1)CN(C)C2`, the inhibition was -1.7% (inactive). In the case of `CCN(CC)c1ccc([C@H]2[C@@H]3CCCC[C@]3(O)CCN2CC(=O)NCc2ccco2)cc1`, the inhibition is reported as -7.7% (inactive). With `O=C1[C@@H]2[C@H](Cc3ccc(O)cc3)N[C@]3(C(=O)Nc4ccccc43)[C@@H]2C(=O)N1c1ccc(F)cc1` the inhibition was -2.6% (inactive). In the case of `CC(=O)N(CCC1(c2ccc(C)cc2)CCOC(C(C)C)C1)Cc1ccco1` (stereo not given), the inhibition is reported as -7.5% (inactive). With `COc1ccc(C2=NOC(COc3ccc4c(C)cc(=O)oc4c3)C2)c(OC)c1` (stereo not given) the inhibition was 0% (inactive). With `O=C(CCc1c[nH]c2ccccc12)NCc1ccco1` the inhibition was 5.8% (inactive). With `COc1cc2c(cc1O)CC[C@@H]1[C@@H]2CC[C@]2(C)[C@@H](O)CC[C@@H]12` the inhibition was -2.9% (inactive). With `C#CCN1C(=O)C(O)(CC(=O)c2ccc(OC)c(OC)c2)c2ccccc21` (stereo not given) the inhibition was 2% (inactive). With `Cc1ccc(-n2ncc3c(Nc4cccc(C(=O)O)c4)ncnc32)cc1` the inhibition was 1.7% (inactive). `COc1cc(OC)c(C(=O)CCCN2CCCC2)c(OC)c1` was tested, and the inhibition was -2.6% (inactive). For `O=c1ccc2c(o1)/C(=C/C=C(Cl)Cl)CCC2`, the inhibition was -2% (inactive). For `O=C(O)CC(O)C(=O)O` (stereo not given), the inhibition was 3.8% (inactive). `NCCc1cnc[nH]1` was tested, and the inhibition was 3.7% (inactive).
